From PubChem BioAssay
ALDH1A1 block: blocks purified human ALDH1A1 activity | Purified ALDH1A1, NADH fluorescence, propionaldehyde substrate | Potency, µM (series often up to 75.3 µM), usual class: inhibitors | 220,000 tested, 7.3% active
PNC inhibitor: inhibitors of perinucleolar compartment assembly; PC3M PTB-GFP, PNC prevalence imaging, 16 h; active compounds read low; activity change (PNC), negative = inhibition, % at 10 µM; 140,000 tested, 3.1% active; AID 2417;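 active = readout at or below -70, meaning at least 70% loss of cells showing the perinucleolar compartment, a nuclear body marking cancer cells; inconclusive = readout between -30 and a set limit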
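PC3M cells stably expressing PTB-GFP, 750–1000 cells/well, treated 16 h at 37 °C with compound (23 nl of library stock), in duplicate. After paraformaldehyde fixation and Hoechst stain, imaged at 20x; PNC prevalence scored by image analysis.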
HPGD block: blocks human HPGD enzyme activity. P15428. purified HPGD, NADH fluorescence kinetic, PGE2 substrate. Potency, µM, hits mostly inhibitors. 150,000 tested, 4.3% active
Target sequence (P15428 whole entry, looked up): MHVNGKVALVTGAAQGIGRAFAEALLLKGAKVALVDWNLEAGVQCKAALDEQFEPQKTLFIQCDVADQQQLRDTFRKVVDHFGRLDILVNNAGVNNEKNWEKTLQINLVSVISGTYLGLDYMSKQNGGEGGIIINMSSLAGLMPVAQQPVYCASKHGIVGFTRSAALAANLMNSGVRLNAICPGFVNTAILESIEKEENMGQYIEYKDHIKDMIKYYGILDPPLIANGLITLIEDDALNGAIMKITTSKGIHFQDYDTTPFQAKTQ
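20 nM HPGD preincubated 15 min at room temperature with compound in 50 mM Tris-HCl pH 8, 0.01% Tween 20. Started with 1 mM NAD+ and 30 uM prostaglandin E2; NADH fluorescence (360/450 nm) read 5 times over 30-s intervals, last minus first.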
Of the large screens only hits and unclear results are named; the others gave an inactive call. Compounds with a hit are over-represented: about 11% of the library has one in this group of screens. Unless noted, calls follow the shape of the dose curve; as a rule, active = well fitted inhibition curve with a large enough effect (not every such curve was filed as active); inconclusive = small, poorly fitted or top-dose-only effect, or another doubt; inactive = no such curve, though single readings can be large or run the other way.

CCn1c(Cc2ccccc2)nnc1SCC(=O)Nc1ccccc1N1CCOCC1	ALDH1A1 block 8.9µM
COCCNC(C)C(=O)C12CC3CC(CC(C3)C1)C2 (centres undefined)	PNC inhibitor inconclusive
O=C(CSc1ccc(Cl)cc1)OCc1nnc(-c2ccccc2)o1	ALDH1A1 block inconclusive
COc1ccc(C2CC(=O)N(C)c3ccccc3S2)cc1 (centres undefined)	none (no result: PNC inhibitor, HPGD block)
COc1ccc(C(=O)ON=C2CCN(c3ccc([N+](=O)[O-])cc3)CC2)cc1	ALDH1A1 block 4µM
CCOc1cc(/C=C\c2[nH]c(=O)[nH]c(=O)c2[N+](=O)[O-])ccc1OC(C)CC (centres undefined)	PNC inhibitor inconclusive, HPGD block inconclusive
Cc1c(Cl)sn(-c2ccc(Cl)cc2)c1=O	ALDH1A1 block 1.8µM (no result: PNC inhibitor, HPGD block)
Cc1ccc(C(=O)OCc2nnc(-c3ccc(Br)cc3)o2)cc1	none (no result: PNC inhibitor, HPGD block)
CCOC(=O)c1ccc(NC(=O)CSc2nnnn2C2CCCCC2)cc1	none
CCCC(=O)c1c[nH]c(C(=O)NCCc2ccccn2)c1	none
CCN1C(=O)/C(=C/c2ccc(C)s2)SC1=Nc1ccc(OC)cc1	ALDH1A1 block inconclusive
COC(C)(C)CCCC(C)C/C=C/C(C)=C/C(=O)O (centres undefined)	none (no result: PNC inhibitor)
Cc1cccn2c(=O)c(/C=C(\C#N)C(=O)NCc3ccco3)c(N3CCCC(C)C3)nc12 (centres undefined)	ALDH1A1 block 25µM, PNC inhibitor inconclusive, HPGD block 16µM
COC(=O)C1=C(C(=O)OC)[C@@H]2N(C)c3ccccc3[C@@]23C[C@@H](C(=O)OC)N(S(=O)(=O)c2ccc(C(F)(F)F)cc2)C3=N1	none (no result: PNC inhibitor)
COc1ccccc1NC(=O)c1cnc(Nc2ccccc2OC)c2ccccc12	ALDH1A1 block inconclusive, PNC inhibitor -86, HPGD block inconclusive
O=C(NCc1ccco1)c1ccc(C(F)(F)F)cc1	none (no result: PNC inhibitor, HPGD block)
c1cn2cc(-c3ccc4c(c3)OCO4)nc2s1	ALDH1A1 block 8.9µM, HPGD block 32µM
Cc1cccc(-n2ccnc2SCC(=O)N2CCCc3ccccc32)c1C	ALDH1A1 block inconclusive
Cc1nnc(N(C)C(=O)Cc2ccc3c(c2)OCO3)s1	PNC inhibitor -100
CC(C)OCCCNC(=S)Nc1ccc2nc3n(c(=O)c2c1)CCCCC3	none (no result: PNC inhibitor, HPGD block)
CC/C(=N/Nc1ccccc1C)c1cnnc(SC)n1	ALDH1A1 block 7.9µM
Cc1ccc(N(CC(=O)NCCSCc2ccco2)S(=O)(=O)c2ccc(F)cc2)cc1	ALDH1A1 block 20µM (no result: PNC inhibitor, HPGD block)
COc1ccccc1NC(=O)CC(NC1CCCCC1)C(=O)O (centres undefined)	PNC inhibitor inconclusive
O=C(NCc1ccc2c(c1)OCO2)c1cccs1	HPGD block 28µM
Cc1ccc(N=Nc2c(N)[nH]n3c(=O)cc(-c4ccccc4)nc23)cc1	none
CCCCc1nn(-c2cc(Cl)ccc2OC)c2c1C(=O)CC(C)(C)C2	PNC inhibitor inconclusive
CCC(=S)/C=C1\Sc2ccc3ccccc3c2N1CCCS(=O)(=O)O	PNC inhibitor inconclusive, HPGD block 31.6µM
Cc1cc(OCCCn2ccnc2)cc(C(C)C)c1	none (no result: PNC inhibitor, HPGD block)
CCOC(=O)C1(Cc2ccccc2Cl)CCN(C(=O)c2cnccn2)CC1	none (no result: PNC inhibitor, HPGD block)
COC(=O)N/N=C\c1cccc(OC(=O)c2cccs2)c1	none (no result: PNC inhibitor, HPGD block)
O=C(CN1C(=O)CCS(=O)(=O)c2ccccc21)Nc1cccc(F)c1	none
Cc1ccc(S(=O)(=O)NCCC(=O)NC2CCCC2)cc1	none (no result: HPGD block)
C=CC[C@@H](C(=O)O)c1ccccc1	none (no result: PNC inhibitor)
CC(C)OCCCn1c(=N)c(C(N)=S)cc2c(=O)n3ccccc3nc21	ALDH1A1 block inconclusive, HPGD block inconclusive
COc1ccc(-c2cc(=O)c3c(O)cc(O)cc3o2)cc1	none (no result: PNC inhibitor)
c1cnc(-c2noc(CN3CCN(C4CCCC4)CC3)n2)cn1	none (no result: PNC inhibitor, HPGD block)
CCOC(=O)C1CCN(Cc2cnc(Oc3ccc(N)cc3)s2)CC1	none
O=C(O)COc1ccc(/C=N/n2c(COc3ccccc3)nc3ccccc3c2=O)cc1	ALDH1A1 block inconclusive, PNC inhibitor -115 (no result: HPGD block)
Cc1ccc(C)c(N2C(=O)CC(N3CCN(Cc4ccc5c(c4)OCO5)CC3)C2=O)c1 (centres undefined)	ALDH1A1 block inconclusive
CCc1cc2c(=O)n(CC)c(SC(C)C(=O)Nc3c(C)n(C)n(-c4ccccc4)c3=O)nc2s1 (centres undefined)	ALDH1A1 block inconclusive
COc1ccc(-n2nnnc2SCC(=O)Nc2ccccc2N2CCOCC2)cc1	none (no result: PNC inhibitor, HPGD block)
CC(C)OC(=O)/C(C#N)=C\c1cccnc1	ALDH1A1 block 8.9µM (no result: PNC inhibitor, HPGD block)
CCC(CC)=C(C#N)C(=O)NC1CCCCC1	PNC inhibitor inconclusive
COc1ccc(Cl)cc1NC(=S)N1CCCC1	none (no result: PNC inhibitor, HPGD block)
COCc1cc(C)nc(SCC(=O)Nc2ccc(C)c(C)c2)c1C#N	ALDH1A1 block inconclusive, HPGD block inconclusive
Cc1ccc(NC(=O)C(Nc2ccccc2)c2ccccc2)cc1 (centres undefined)	none
CC(=O)n1cc([C@H]2C=C(C(=O)Nc3ccccc3)O[C@@H](OCc3ccc(CO)cc3)C2)c2ccccc21	none (no result: PNC inhibitor, HPGD block)
C/C=N/NC(=O)c1cc(Br)ccc1O	PNC inhibitor inconclusive
O=C(CSCC(=O)N1CCCCC1)Nc1nc(-c2ccc(Cl)s2)cs1	ALDH1A1 block 25.1µM, HPGD block inconclusive
COc1ccc(C(C)=O)cc1CSCC(=O)O	none (no result: PNC inhibitor, HPGD block)
O=C(/C=C/c1ccco1)Nc1ccccc1C(=O)O	none (no result: PNC inhibitor, HPGD block)
CC(C)(C)NC(=O)COC(=O)/C=C/c1ccccc1[N+](=O)[O-]	none
COC(=O)c1ccc2c(=O)n(-c3ccccc3)c(SCN3C(=O)c4ccccc4C3=O)nc2c1	ALDH1A1 block 13µM, PNC inhibitor inconclusive
COc1ccc(N2C(=O)CSC23CCCCC3)cc1	ALDH1A1 block 14.1µM
CS(=O)(=O)N1N=C(c2cccs2)CC1c1ccco1 (centres undefined)	ALDH1A1 block 20µM (no result: PNC inhibitor, HPGD block)
COc1ccc(NC(=O)/C=C/C(=O)O)cc1Cl	ALDH1A1 block inconclusive
CC1=C(C)CC(C(=O)N2CCN(Cc3ccccc3)CC2)C(C(=O)O)C1 (centres undefined)	ALDH1A1 block 14µM
CNS(=O)(=O)c1ccc(NC(=O)c2cncc(Br)c2)cc1	none (no result: PNC inhibitor, HPGD block)
CC(=O)N1CCC(N(C(=O)Nc2c(F)cccc2F)C(C)C)CC1	none
O=C1CC(N2CCN(Cc3ccc4c(c3)OCO4)CC2)C(=O)N1c1ccccc1 (centres undefined)	ALDH1A1 block 15.8µM
COC(=O)[C@@H]1CC[C@H](C)[C@@H](c2ccc(C)cc2)N1C(=O)c1ccc(/C=N/O[C@@H](C)c2cn([C@H](CO)Cc3ccccc3)nn2)cc1	PNC inhibitor inconclusive
COc1cc(Cl)c(C)cc1NC(=O)CSC	PNC inhibitor inconclusive
